Values joined by “and” are separate entries in the source; they are usually repeats but may differ in a detail not shown here. Equal values may be shown once. Records with an inconclusive call do not appear. Active and inactive are the calls of the source. Calls follow the shape of the dose curve; as a rule, active = well fitted inhibition curve with a large enough effect; inconclusive = small, poorly fitted or top-dose-only effect, or effect the other way; inactive = flat fitted curve, though single readings scatter.
Each molecule was assayed against Thyroid hormone receptor beta (Homo sapiens) (UniProt P10828) (assay: Concentration Response Confirmation Assay for Inhibitors of the Interaction of Thyroid Hormone Receptor and Steroid Receptor Coregulator 2, Fluorescein Fluoroprobe). Details: TRbeta LBD / fluorescein-SRC2 peptide, fluorescence polarization, 5 h; series mostly up to 92.2 µM.
Sequence of Thyroid hormone receptor beta (Homo sapiens) (P10828 whole entry, looked up, the tested form may be a part): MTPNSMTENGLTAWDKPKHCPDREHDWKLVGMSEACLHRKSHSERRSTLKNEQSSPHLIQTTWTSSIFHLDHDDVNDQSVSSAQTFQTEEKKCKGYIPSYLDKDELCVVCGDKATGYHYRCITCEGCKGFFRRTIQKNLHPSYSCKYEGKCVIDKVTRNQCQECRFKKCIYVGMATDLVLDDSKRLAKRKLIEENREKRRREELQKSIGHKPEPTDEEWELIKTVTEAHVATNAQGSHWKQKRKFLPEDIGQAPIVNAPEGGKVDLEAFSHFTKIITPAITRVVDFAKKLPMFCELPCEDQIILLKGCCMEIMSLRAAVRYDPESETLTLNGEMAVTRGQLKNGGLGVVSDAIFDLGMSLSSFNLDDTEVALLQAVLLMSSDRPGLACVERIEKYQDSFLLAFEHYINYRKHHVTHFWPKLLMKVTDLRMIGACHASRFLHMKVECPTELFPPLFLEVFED
Description: NIH Molecular Libraries Probe Production Network [MLPCN] NIH Chemical Genomics Center [NCGC] MLPCN Grant: DK058080 Assay Provider: R. Kip Guy, St. Jude Children's Research Hospital NCGC Assay Overview: Thyroid receptor (TR) regulates many homeostatic processes including basal metabolism, cardiovascular function, body weight, and lipid trafficking. TR modulators are potential therapeutics for obesity and hyperlipidemias but current thyroid analogs have undesirable side effects, particularly cardiac stimulation. To identify inhibitors that specifically prevent the interaction of TR with the steroid receptor coregulator 2 (SRC2), a fluorescence polarization assay was screened (Arnold et al., 2006). This assay detects interaction of the ligand-binding domain of human TRbeta with a fluorescein labeled SRC2 peptide, corresponding to a 20 amino acid region of the nuclear receptor interaction domain. Small molecule inhibitors that block the interaction of TR and SRC2 are detected by a decrease in fluorescence polarization. This assay is a confirmation assay for AID 1469. Arnold, L. A.; Estebanez-Perpina, E.; Togashi, M.; Shelat, A.; Ocasio, C. A.; McReynolds, A. C.; Nguyen, P.; Baxter, J. D.; Fletterick, R. J.; Webb, P.; Guy, R. K. A high-throughput screening method to identify small molecule inhibitors of thyroid hormone receptor coactivator binding. Sci STKE 2006, p 13.
NCGC Assay Protocol Summary: Five uL/well 0.6 uM TRbeta and 20 nM SRC2 Fluorescein in protein buffer (20mM Tris hydrochloride, 100mM NaCl, 10% glycerol, 1mM EDTA, 0.01% NP-40, 1mM DTT, 1uM T3 and 5% DMSO) was dispensed into black solid 1536-well plates (Grenier) using a solenoid-based dispenser. Following transfer of 23 nL compound or DMSO vehicle by a pin tool, the plates were centrifuged 15 s at 1000 RPM and incubated 5 hr at ambient temperature. The plates were read by an Envision (Perkin Elmer) to detect fluorescence polarization of SRC2 Fluorescein (480 nm excitation and 535 nm emission). Data were normalized to unbound (all components except TRbeta) and bound SRC2 Fluorescein controls. In this assay, we provide % activity data for each concentration as well as potencies for the active compounds. Keywords: NIH Roadmap, MLPCN, MLI, MLSMR, qHTS, NCGC, qHTS, thyroid hormone receptor, steroid receptor coactivator, fluorescence polarization

Potency, active:
COc1ccc(-c2nc(CS(=O)CC(=O)NCc3ccccn3)c(C)o2)cc1 (stereo not given) 35.5 µM, Oc1ccc2ccccc2c1/C=N/c1nc2c(s1)CCCC2 31.6 µM, CCCCOc1ccc(C(=O)CCN2CCOCC2)cc1 3.55 µM, O=C(O)/C=C/C(=O)Nc1ccc(OC(F)(F)F)cc1Br 50.1 µM, O=c1[nH]c(Nc2ccccc2)cc2ccccc12 25.1 µM, Cc1nc2ccccc2n2c(O)c(CC(=O)O)cc12 8.91 µM, CS(=O)(=O)c1ccc(C(=O)OCC(=O)NC(=O)C2CCCCC2)cc1[N+](=O)[O-] 5.01 µM, O=C(O)/C=C/C(=O)Nc1ccc(SC(F)(F)C(F)(F)C(F)(F)F)cc1 4.47 µM, CCCCOc1ccc(C(=O)CCN2CCCCC2)cc1 2.51 µM, CN1CCc2ccc3c4c2[C@]1(C)Cc1cccc(c1-4)OCO3 44.7 µM, COc1ccccc1Nc1cc2ccccc2c(=O)[nH]1 35.5 µM, Cc1ccccc1Nc1cc2ccccc2c(=O)[nH]1 10 µM and 28.2 µM, C=CC(=O)OCCOc1ccccc1 50.1 µM

Potency, inactive:
CCCc1cc(=O)[nH]c(=S)[nH]1, Cn1cc[nH]c1=S, CCOc1ccc(C2=Cc3cc(OC)c(OC)cc3C(=C(Cl)Cl)O2)cc1, CN(C(=S)Nc1cccnc1)c1ccc(O)cc1, O=c1cc(C23CC4CC(CC(C4)C2)C3)[nH][nH]1, Cc1nnc(SCC(=O)Nc2ccc(N(C)C)cc2)[nH]c1=O, Cn1c(=O)[nH]c2nnc(-c3ccc(Cl)c(Cl)c3)nc2c1=O, CCOc1cc(N2CCOCC2)c(OCC)cc1NC(C)C(=O)N1CCN(CC)CC1 (stereo not given), Cc1cc(C)cc(OCC(=O)NCCc2nc3ccccc3[nH]2)c1, COc1cc(NC(C)CCCN)c2ncccc2c1 (stereo not given), CCc1ccc2c(c1)c1nc(C)sc1n2CC, Cc1ccc2c(CC(=O)Nc3c(C(=O)c4ccc(F)cc4)oc4ccccc34)coc2c1C, CCOC(=O)c1cnc2nc(NCc3ccc(OC)c(OC)c3)[nH]n2c1=O, Cc1ccc(-c2nc(S(=O)(=O)c3ccc(F)cc3)c(SCC(=O)NCC3CCCO3)o2)cc1 (stereo not given), CC1=NN(Cc2ccccc2)C(=O)C1, Cc1ccc(OC(=S)Nc2ccc(O)cc2)cc1, Cc1cc2ccccc2n1CCNC(=O)C(C)Oc1ccccc1 (stereo not given), O=C(Nc1nc2ccc(Cl)cc2s1)c1ccc(N2CCCCC2)c([N+](=O)[O-])c1, Nc1cc(-c2ccncc2)c[nH]c1=O

activity, negative = inhibition, inactive:
CCCCCCN=CC1=C(O)CC(C)(C)CC1=O 4.31% [at 0.0112 µM], Cc1cc2c(NC(=O)Nc3ccccc3)cccc2nn1 -4.49% [at 0.0112 µM], N/C(Cc1cccc2ccccc12)=N\OC(=O)c1cccs1 -6.32% [at 5.76 µM], Cc1cc(N=Cc2c(O)ccc3ccccc23)no1 1.5% [at 0.0112 µM], CN(CCO)c1nc(N)c2c(N)nc3c(c2c1C#N)CC(=O)N3C1CCCC1 -0.749% [at 11.6 µM], CCN(CC)S(=O)(=O)c1cccc(N=NC2=C(O)CCCC2=O)c1 -3.56% [at 0.0112 µM], C/C(=C\C(=O)c1ccccc1)Nc1ccc(O)cc1 -2.06% [at 11.6 µM], CC(=O)c1cccc(NC(=O)COC(=O)c2ccc(S(C)(=O)=O)c([N+](=O)[O-])c2)c1 -8.61% [at 11.6 µM]
